Pf growth 96h – P. falciparum growth inhibition at 96 hours. Potency, µM (series often up to 28.7 µM), for inactives: top-dose activity change, negative = inhibition, usual class: inhibitors. AID 504834. 6.9% of 320,000 active. P. falciparum luciferase reporter growth, 96 h
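Two parasite generations (96 h, 37 C, 5% CO2) of compound exposure in infected erythrocytes (0.05% parasitemia, 2% hematocrit). Luciferase-reporter P. falciparum; decreased luminescence indicates inhibited growth, aimed at apicoplast-acting delayed death.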
Pf growth 48h – P. falciparum growth inhibition at 48 hours (one generation); P. falciparum luciferase growth in erythrocytes, 48 h; AID 504832; Potency, µM (doses to about 28.7 µM), for the others: at the highest dose activity change, negative = inhibition, most hits filed as inhibitors; 5.9% of 310,000 active
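Cell-based growth assay: transgenic P. falciparum expressing firefly luciferase, cultured in red cells within RPMI 1640 containing 0.5% w/v Albumax, 24 mM bicarbonate and gentamycin. A drop in luciferase activity indicates inhibition.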
AmpC detergent – inhibitors of E. coli AmpC beta-lactamase with detergent; P00811; AmpC hydrolysis of nitrocefin, absorbance 480 nm, 0.01% Triton; Potency, µM (doses to about 114 µM), for inactives: at the top dose activity change, negative = inhibition, actives largely listed as inhibitors; 0.041% of 370,000 active; AID 485294;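 further: 0% = no-compound wells and -100% = no-enzyme wells; nearly all actives have a fitted effect of over 25% in size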
Target sequence (P00811 whole entry, looked up): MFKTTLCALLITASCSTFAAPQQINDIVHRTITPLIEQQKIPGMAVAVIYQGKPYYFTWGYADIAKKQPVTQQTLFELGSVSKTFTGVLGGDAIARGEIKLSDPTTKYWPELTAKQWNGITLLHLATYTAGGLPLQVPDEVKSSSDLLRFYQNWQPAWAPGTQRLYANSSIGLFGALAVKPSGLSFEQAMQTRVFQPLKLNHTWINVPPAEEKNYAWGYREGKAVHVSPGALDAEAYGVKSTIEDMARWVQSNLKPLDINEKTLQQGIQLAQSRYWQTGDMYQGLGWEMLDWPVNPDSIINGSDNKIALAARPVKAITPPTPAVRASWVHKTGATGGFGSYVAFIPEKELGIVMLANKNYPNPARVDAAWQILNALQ
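20 mM phosphate pH 7.0 + 0.01% (detergent screen) or 0.0001% Triton X-100; 5.3 nM AmpC reagent; cpd preinc 15 min RT; nitrocefin (800 uM stock) to start; A480 q20 s × 4 min; Activity was normalised to no-enzyme and no-compound control wells.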
AMA1-RON2 inh – AMA1-RON2 (P. falciparum) interaction inhibition. AlphaScreen AMA1-biotinylated RON2 peptide binding. Potency, µM (top dose mostly 58.2 µM), for the others: at the top dose activity change, negative = inhibition, hits mostly inhibitors. 0.2% of 360,000 active;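 further: 0% = vehicle wells and -100% = peptide control; nearly all actives have a fitted effect of over 45% in size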
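AMA1 (3D7) with his tag at 25 nM final met compounds first, then biotinylated RON2 peptide at 25 nM; detection used donor plus acceptor beads, 10 µg/mL apiece, read by AlphaScreen after 30 min at room temperature.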
HCV inhibitor – inhibitors of hepatitis C virus infection. Huh7.5.1 HCVcc-Cre infection, luciferase reporter, 44 h. Potency, µM (top dose mostly 41.8 µM), without a hit: top-dose activity change, negative = inhibition, actives largely listed as inhibitors. 3.4% of 340,000 active. AID 651820
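A cell-based infection assay in which seeded cells (1,000 per well) receive test compound after 4 h, are inoculated with HCVcc-Cre at approximately 0.5 moi, and are incubated 44 h before luminescence detection.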
AmpC inh no detg – inhibitors of E. coli AmpC beta-lactamase without detergent | P00811 | AmpC nitrocefin hydrolysis, absorbance 480 nm, 0.0001% Triton | Potency, µM (series often up to 57.1 µM), without a hit: at the highest dose activity change, negative = inhibition, usual class: inhibitors | 0.52% of 330,000 active | AID 485341;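 further: plate controls were no compound for no effect and no enzyme for full effect; nearly all actives have a fitted effect of over 20% in size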
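20 mM phosphate pH 7.0 + 0.01% (detergent screen) or 0.0001% Triton X-100; 5.3 nM AmpC reagent; cpd preinc 15 min RT; nitrocefin (800 uM stock) to start; A480 q20 s × 4 min; Activity was normalised to no-enzyme and no-compound control wells.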
Active calls of the source: *; ! = not confirmed by another sample; [ ] = dose if it differs, or a comment. In the library only some 11% were active in any assay of this set; here they are far more common. The call rests on the fitted dose curve; in most records, active means well fitted curve in the direction sought with a large enough effect; inconclusive means small, poorly fitted or top-dose-only effect, or another doubt; inactive means no such curve, though single readings can be large; an effect the other way counts as inactive or inconclusive. Unless noted, on the % scale 0 is the no-effect control and ±100 the full control effect; potency means the concentration at half of the fitted maximal effect.

Screening O=C(Nc1ccc(C(=O)NCCCN2CCN(c3ccc(F)cc3)CC2)cc1)C1=CSCCO1 returned Pf growth 96h 12µM*, Pf growth 48h inconclusive, AmpC detergent 6%, AMA1-RON2 inh 0%, HCV inhibitor inconclusive and AmpC inh no detg 32%.
For CCc1cccc(NC(=O)c2ccc(CN3C(=O)C(C)=C(c4ccc(OC)cc4)S3(=O)=O)cc2)c1 the results were AmpC detergent -5%.
OC(CNC1CCCC1)COc1ccccc1Br (configuration not stated) was read as Pf growth 96h -97%, Pf growth 48h -102%, AmpC detergent -18%, AMA1-RON2 inh 0%, HCV inhibitor 2% and AmpC inh no detg -3%.
Screening Cc1ccc(C(=O)N/C(=C\c2ccc(-c3ccc(Cl)cc3)o2)C(=O)NCCCN(C)C)cc1 returned Pf growth 96h 9.3µM*, Pf growth 48h 10µM*, AmpC detergent inconclusive, AMA1-RON2 inh 27%, HCV inhibitor inconclusive and AmpC inh no detg 272%.
Screening Clc1ccc2c(c1)c1cc(Cl)ccc1n2CN1CCOCC1 returned Pf growth 96h inconclusive, Pf growth 48h inconclusive, AmpC detergent -8%, AMA1-RON2 inh 11%, HCV inhibitor 22µM* and AmpC inh no detg -25%.
COc1cc(OC)c(NC(=O)Cn2c(SCc3ccccc3F)nc3cccnc32)cc1Cl was read as AmpC detergent 23%.
CC(=O)c1cc(C(=O)Nc2cccc(C)c2)c2ccccn12 was read as AmpC detergent -3%.
`COC(=O)[C@]12OC[C@]34C([C@@H](O)[C@@H]1O)[C@]1(C)CC(=O)C(O)=C(C)[C@@H]1C[C@H]3OC(=O)[C@H](O)[C@@H]24` (some centres not stated) gave Pf growth 96h 1µM*, Pf growth 48h 1µM*, AmpC detergent -9%, AMA1-RON2 inh 0%, HCV inhibitor inconclusive and AmpC inh no detg 71%.
For Cc1ccc(NC(=O)CSc2nc3nccnc3c(=O)n2CCc2c[nH]c3ccccc23)c(C)c1 the results were AmpC detergent 7%.
Cc1ccc(NC2=C(Cl)C(=O)OC2OC(C)C)cc1 (configuration not stated) was read as Pf growth 96h 13µM*, Pf growth 48h 2%, AmpC detergent -2%, AMA1-RON2 inh 0%, HCV inhibitor 6% and AmpC inh no detg -45%.
For COc1ccc(CC(C)Nc2cccc(SC)c2)cc1 (configuration not stated) the results were Pf growth 96h 8.3µM*, Pf growth 48h -2%, AmpC detergent -15%, AMA1-RON2 inh -6%, HCV inhibitor 2% and AmpC inh no detg -33%.
For O=C(NNc1c2ccccc2nc2ccccc12)c1ccc(O)cc1O the results were Pf growth 96h inconclusive, Pf growth 48h inconclusive, AmpC detergent -6%, AMA1-RON2 inh inconclusive, HCV inhibitor inconclusive and AmpC inh no detg -40%.
Screening COc1ccc(S(=O)(=O)N2CCN(Cc3ccc4c(c3)OCO4)CC2)cc1OC returned AmpC detergent 13%.
For O=C(C1CC1)N1CCc2cc(Br)cc(S(=O)(=O)NCCCN3CCCC3)c21 the results were Pf growth 96h 9.3µM*, Pf growth 48h -1%, AmpC detergent 2%, AMA1-RON2 inh 0%, HCV inhibitor inconclusive and AmpC inh no detg -12%.
Screening C=C/C(C)=C/CC1C(=C)CCC2C(C)(C(=O)O)CCCC12C (configuration not stated) returned Pf growth 96h -6%, Pf growth 48h inconclusive, AmpC detergent 3%, AMA1-RON2 inh -23%, HCV inhibitor 14% and AmpC inh no detg -52%.
Screening COc1ccccc1N1CCN(S(=O)(=O)c2c(C)sc3ncn(CC(=O)Nc4ccc(C)cc4Br)c(=O)c23)CC1 returned AmpC detergent -5%.
Screening CC(=O)CCc1c[nH]c2c(C(=O)O)cccc12 returned Pf growth 96h 12µM*, Pf growth 48h 22%, AmpC detergent -12%, AMA1-RON2 inh 5%, HCV inhibitor 2% and AmpC inh no detg -9%.
Screening CCOC(=O)C1(CCOc2ccccc2)CCN(Cc2cccc(OCCO)c2)CC1 returned Pf growth 96h -2%, Pf growth 48h -3%, AmpC detergent inconclusive, AMA1-RON2 inh -1%, HCV inhibitor -23% and AmpC inh no detg 88%.
Screening O=C(NCCN1CCCC1)C1CC(=O)N(C2CCCCC2)C1 (configuration not stated) returned Pf growth 96h 13µM*, Pf growth 48h 27%, AmpC detergent 8%, AMA1-RON2 inh -2%, HCV inhibitor 21% and AmpC inh no detg 1%.
`O=C(NNc1cccc(Cl)n1)C(F)(F)F` gave Pf growth 96h 2.3µM*, Pf growth 48h 12µM*, AmpC detergent -21%, AMA1-RON2 inh 32%, HCV inhibitor 15% and AmpC inh no detg -19%.
`Cc1sc2ncnc(NCCc3ccc(S(N)(=O)=O)cc3)c2c1C` gave Pf growth 96h inconclusive, AmpC detergent inconclusive, AMA1-RON2 inh -5%, HCV inhibitor 1µM* and AmpC inh no detg -5%.
COc1ccc(NC(=O)c2sc3ncn(CC(=O)N4CCN(c5ccccn5)CC4)c(=O)c3c2C)c(OC)c1 was read as Pf growth 96h 24%, Pf growth 48h 1%, AmpC detergent -5%, AMA1-RON2 inh 3%, HCV inhibitor -9% and AmpC inh no detg -14%.
For CCC12CN3CC(CC)(CN(C1)C3c1c[nH]c3ccccc13)C2=O (configuration not stated) the results were AmpC detergent -9%.
Screening CCN(CC)C1CCN(C(=O)c2ccc(OC3CCN(CCc4ccccc4)CC3)cc2)C1 (configuration not stated) returned Pf growth 96h 33%, Pf growth 48h inconclusive, AmpC detergent inconclusive, AMA1-RON2 inh 23%, HCV inhibitor 7.1µM* and AmpC inh no detg 29%.
Screening Cc1oncc1C(=O)Nc1ccc(C(F)(F)F)cc1 returned Pf growth 96h 4.5µM*!, Pf growth 48h inconclusive, AmpC detergent 0%, AMA1-RON2 inh 2%, HCV inhibitor 2%[8.37 µM] and AmpC inh no detg -14%.
For COCCNc1nnc(SCC(=O)c2c[nH]c3ccccc23)s1 the results were Pf growth 96h inconclusive, Pf growth 48h 8.3µM*, AmpC detergent 4%, AMA1-RON2 inh 9%[11.6 µM], HCV inhibitor -7% and AmpC inh no detg -33%.
`Cc1cc(C)cc(Cn2ncc(Cl)c(Cl)c2=O)c1` gave Pf growth 96h -27%, Pf growth 48h 12%, AmpC detergent -9%, AMA1-RON2 inh 4%, HCV inhibitor inconclusive and AmpC inh no detg -21%.
